22 molecules from PubChem BioAssay (NCI) can be followed below.

About 79,000 compounds went through this panel and 15% of them were active in at least one assay; those are over-represented in the sample as a whole. Values without a mark were called inactive. The source made the active and inactive calls. No stated cut-off is given here; in the data, active means growth inhibition above about 70%; inactive means the rest.

The nature of the experiment: NCI Yeast Anticancer Drug Screen. Data for the sgs1 mgt1 strain (AID 161).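 Further: 0% = growth of cultures given vehicle only.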 The settings on record: S. cerevisiae sgs1 mgt1 strain, at 50.0 µM, stronger effect = higher value. The essentials: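 Test agents were incubated with a DNA-repair-mutant yeast strain. Growth was then read and compared against vehicle-treated controls.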
For the molecule `O=C1OC(=O)c2ccc(SCC(O)CCl)c3cccc1c23` (configuration not stated), the growth inhibition is 98.7% (active).
The result for `O=C(O)C1C(C2c3ccc(O)cc3Oc3cc(O)ccc32)C2(Cl)C(Cl)=C(Cl)C1(Cl)C2(Cl)Cl` (configuration not stated) reads 96.8% (active).
Then `COc1ccccc1C(=O)C(CN(C)C)CN(C)C`, with 6.65%.
Then `C/C(=N\NC(=O)C[N+](C)(C)C)c1sc(-c2cccnc2)nc1C`, with 6.5%; and `CCOC(C#CC(=O)C(C)C)OCC`, with 0.85%; and `O=C1c2cc([N+](=O)[O-])cc3cc([N+](=O)[O-])cc(c23)C(=O)N1CCNCCNCCNCCN1C(=O)c2cc([N+](=O)[O-])cc3cc([N+](=O)[O-])cc(c23)C1=O`, with 91.5% (active).
Take `COc1ccc(C2C(=O)C(Cl)N2Nc2nc(C)cc(=O)[nH]2)cc1OC` (configuration not stated): the growth inhibition was 4.2%.
`NC1=NN(c2ccccc2)C(=O)/C1=C\n1c(=S)[nH]c2ccccc21`: the growth inhibition was -39.6%.
The result for `O=C(OCCc1ccccc1)C(O)c1ccccc1` (configuration not stated) reads 3%; that for `COC(=O)/C=C(\C(=O)OC)C(C(=O)c1ccccc1)=P(c1ccccc1)(c1ccccc1)c1ccccc1`, -4.2%; that for `COc1ccc2c(N=[N+]=[N-])cc(C)nc2c1`, -16.9%.
In the case of `CC(C)N(C(=O)C1C2CCC(CC2)C1C(=O)N(C(C)C)C(C)C)C(C)C` (configuration not stated), the growth inhibition was 11.3%.
With `CC(C)(C)OC(=O)c1c2ccccc2cc2ccccc12`, the growth inhibition was 14%.
Then `C=CCNC(=S)Nc1ccc(OC(=O)NC(C)(C)C)cc1`, with 26.4%; and `COC(=O)CNC(=O)C(Cc1ccccc1)NC(=O)OCc1ccccc1` (configuration not stated), with -1.55%.
For the molecule `CN1C(=O)NC(C)(CCOCc2ccccc2)C1=O` (configuration not stated), the growth inhibition was 0.25%.
The result for `CCCC(O)C(CC)[N+](=O)[O-]` (configuration not stated) reads 5%.
Then `O=C(O)/C=C/C(=O)Nc1ccc(C(=O)O)cc1`, with 10.2%; and `O=C(NNC(=O)c1cccc2ccccc12)c1ccccc1F`, with -13.9%; and `BrC1(C2(Br)N(c3ccccc3)CCN2c2ccccc2)N(c2ccccc2)CCN1c1ccccc1`, with 42.4%.
The result for `COC1CCC(C(C)(C)C)CC1` (configuration not stated) reads 0.15%; that for `CCCCCCCCCOCC(COP(=O)([O-])OCC[N+](C)(C)C)OC` (configuration not stated), 1.4%.
